{
  "source": "PubChem BioAssay (NCI)",
  "note": "Compounds without any hit were thinned out: in the full panel of roughly 83,000, 20% have a hit.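 48-hour exposure, single concentration, 96-well plates; percent growth endpoint where 0 means no net growth. Active: below 10.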 Values without a mark were called inactive. The source made the active and inactive calls.",
  "data": [
    {"system": "HL-60(TB) leukemia", "assay": "NCI-60 one-dose screen, 48 h (100 = growth as untreated, 0 = no growth, -100 = all killed)", "details": "10 µM unless noted", "values": [
      {"smiles": "O=C(NO)c1ccc(Cn2c(=O)n(-c3ccccc3F)c(=O)c3ccccc32)cc1", "growth": "-1.46% (active)"},
      {"smiles": "O=C(Nc1ccc(CN2CCOCC2)cc1)c1[nH]ncc1Nc1ncnc2sccc12", "growth": "-22% (active)"},
      {"smiles": "CSc1ccccc1C#C/C=C\\C#Cc1ccccc1N1CCCC1=O", "growth": "-33.4% (active)"},
      {"smiles": "NC(=O)c1c(NC(=O)c2cccc(C(F)(F)F)c2)sc2c1CCC(=O)C2", "growth": "-11.6% (active)"},
      {"smiles": "CCC(c1ccc(OC)cc1)C(CC)c1ccc(O)c(CN2CCCC2)c1", "note": "(stereo not drawn)", "growth": "-45.9% (active)"},
      {"smiles": "Cc1ccc(N=NC2C(=O)N(c3ccc(Cl)cc3)N(c3ccc(Cl)cc3)C2=O)cc1", "growth": "103%"},
      {"smiles": "CC1=C(C/C=C(\\C)CCC[C@H](C)CCC[C@H](C)CCCC(C)C)C(=O)c2ccccc2C1=O", "growth": "105%"},
      {"smiles": "C/C(=C(/c1ccccc1)c1ccc(N2C(=O)c3cccc4c(N5CCN(C)CC5)ccc(c34)C2=O)cc1)c1ccccc1", "growth": "99.3%"},
      {"smiles": "COc1ccc(Oc2ccc(/C=C/C(=O)c3cc4ccccc4oc3=O)cc2)cc1", "growth": "31.1%"},
      {"smiles": "Cc1nccc2c3ccc(OCc4cn(-c5ccc(Cl)cc5)nn4)cc3n(CCCc3ccccc3)c12", "growth": "-64.9% (active)"},
      {"smiles": "O=C(CCc1nnco1)c1nc2ccc([N+](=O)[O-])cc2[nH]1", "growth": "120%"},
      {"smiles": "C=C(C)[C@@H]1CC[C@]2(C(=O)N3CCCNCC3)CC[C@]3(C)[C@H](CC[C@@H]4[C@@]5(C)CCC(=O)C(C)(C)[C@@H]5CC[C@]43C)[C@@H]12", "growth": "67.4%"},
      {"smiles": "CN(C)c1cccc2c(S(=O)(=O)N[C@H]3CC[C@H]4[C@@H]5CCc6cc(O)ccc6[C@H]5CC[C@]34C)cccc12", "growth": "-26.7% (active)"}
    ]}
  ]
}
